Screens deposited in PubChem BioAssay by National Center for Advancing Translational Sciences (NCATS).
TDP1 cell noCPT: qHTS for Inhibitors of human tyrosyl-DNA phosphodiesterase 1 (TDP1): qHTS in cells in absence of CPT. AID 686978, 2013. DT40 Tdp1-/- hTDP1 cells, no CPT, ATP luminescence, 48 h. 420,000 compounds, 15% hits. Potency, µM (highest dose often 46.2 µM), without a hit: at the highest dose activity change, negative = growth inhibition, actives largely listed as inhibitors; also: nearly all actives have a fitted effect of over 55% in size
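Camptothecin absent (DMSO only). Human TDP1-complemented DT40 knockout cells, 400 cells/well, 37 °C for minimum 48 hr; ATP measured via CellTiter-Glo, 30 min dark incubation, luminescence.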
KB-V1 cytotox: kills drug-selected multidrug resistant KB-V1 cells. KB-V1 MDR cells viability, CellTiter-Glo, 72 h. Potency, µM (doses to about 46.1 µM), actives largely listed as cytotoxic. 400,000 compounds, 3.4% hits; also: nearly all actives have a fitted effect of over 60% in size
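Drug-selected KB-V1 cells, grown in DMEM lacking phenol red with 10% FBS, receive compound titrations; after three days at 37 degrees C, surviving cell ATP is quantified by CellTiter-Glo luminescence and responses normalized and curve-fitted.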
HT1080NT lethal: kills 2HG-producing HT-1080-NT fibrosarcoma cells. 360,000 compounds, 1.6% hits. AID 686970. HT-1080-NT fibrosarcoma viability, CellTiter-Glo ATP luminescence, 48 h. Potency, µM (doses to about 46.1 µM), without a hit: at the top dose activity, negative = less viability, most hits filed as cytotoxic;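 also: NT is the 2HG producing partner of a matched IDH1 knockdown line; 0% = DMSO-treated cells and -100% = media-only wells without cells; nearly all actives have a fitted effect of over 55% in size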
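Compounds were tested in concentration-response format on HT-1080-NT cells for 48 hours at 37 degrees C. Cell viability came from CellTiter-Glo luminescence; curves were classified by r2, response magnitude and activity.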
DT40 TDP1 CPT: DT40-hTDP1 cell growth loss with CPT; 420,000 compounds, 12% hits; Potency, µM (highest dose often 46.2 µM), without a hit: at the top dose activity change, negative = growth inhibition, usual class: inhibitors; chicken DT40 Tdp1-/-;hTDP1 cells + 20 nM CPT, ATP luminescence, 48 h; also: nearly all actives have a fitted effect of over 55% in size
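Chicken DT40 Tdp1-/- cells stably complemented with human TDP1 were seeded at 400 cells/well in medium containing 20 nM camptothecin, exposed to pin-transferred compounds, and grown at 37 °C for at least 48 hr. Viability was read as ATP luminescence.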
KB-3-1 cytotox: KB-3-1 parental cell cytotoxicity; 400,000 compounds, 1.4% hits; Potency, µM (series often up to 46.1 µM), usual class: cytotoxic; KB-3-1 viability, CellTiter-Glo ATP luminescence, 72 h; also: nearly all actives have a fitted effect of over 60% in size
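Parental KB-3-1 viability, qHTS format: 72 h compound exposure, 37 °C; CellTiter-Glo; media-only wells and DMSO plates as controls; concentration-effect fits on corrected data.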
HT1080 IDH1KD tx: kills HT-1080 cells with IDH1 knockdown. HT-1080 IDH1 knockdown viability, ATP luminescence, 48 h. Potency, µM (top dose mostly 46.1 µM), without a hit: top-dose activity, negative = toxicity, usual class: cytotoxic. 360,000 compounds, 2% hits;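 also: 0% = DMSO wells and -100% = cell-free medium wells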
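Luminescent ATP read-out (CellTiter-Glo, 10 min at room temperature) after 48 h compound exposure at 37 °C gave viability of IDH1-knockdown HT-1080 cells. Activity was normalised to DMSO and cell-free wells, then fitted as concentration-response curves.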
* marks the source's active call; other numbers are inactive results; i = inactive; ? = inconclusive; . = no result shown; ! = a repeat was not active; [ ] = another dose, or the depositor's remark. Shown are actives, neighbours in structure and some others; about 19% of the full set was active somewhere. Calls follow the shape of the dose curve; as a rule, active = well fitted curve in the direction sought with a large enough effect; inconclusive = small, poorly fitted or top-dose-only effect, or another doubt; inactive = no such curve, though single readings can be large; an effect the other way counts as inactive or inconclusive. Unless noted, % is scaled to controls: 0 for no effect and ±100 for the full control effect; potency is read from the fitted curve at half-maximal effect.

SMILES	TDP1 cell noCPT	KB-V1 cytotox	HT1080NT lethal	DT40 TDP1 CPT	KB-3-1 cytotox	HT1080 IDH1KD tx
COc1ccc(/C(C)=N\Nc2nc(-c3ccccc3)cc(=O)[nH]2)cc1	-15.5%	?	-0.9%	-18.2%	i	4.0%
CCOc1c(Cl)cc(CNc2ccc3[nH]c(=O)[nH]c3c2)cc1OC	?	i	.	23.1µM*	i	.
O=C(CSc1nc(C(F)(F)F)cc(=O)[nH]1)N1CCC(Cc2ccccc2)CC1	11.6µM*	i	-10.2%	-10.9%	i	-8.8%
O=C(c1ccccc1)c1cc([N+](=O)[O-])ccc1N1CCCC1	-32.0%	i	-7.3%	-24.7%	?	-19.0%
CCOC(=O)c1ccc(NC(=O)c2nc[nH]c2C(=O)NC[C@@H](C)O)cc1	-21.9%	i	-3.7%	6.4%	i	-9.1%
Cc1nnc(SCc2cc(=O)n3c(C)cccc3n2)s1	2.3%	.	.	-6.3%	.	.
C/C(CCc1ccccc1)=N\NC(=S)NCCc1ccccc1	13µM*	?	-1.1%	?	i	-3.3%
COc1ccc(/C=C/c2ccc3cccc(O)c3n2)cc1Br	5.17µM*	i	-11.4%	5.8µM*	?	-7.3%
CCCn1c(SCC(=O)NCc2ccco2)nc2c1c(=O)n(C)c(=O)n2C	-3.7%	i	13.0%	-8.7%	i	6.3%
CSc1ccc(/C=C/c2nc3ccccc3n2S(=O)(=O)c2ccc(F)c(C)c2)cc1	20.6µM*	.	.	18.4µM*	.	.
Cc1ccc(C(=O)C[n+]2cccc3cc(C)ccc32)cc1	14.6µM*	i	-15.9%	11.6µM*	i	-14.0%
O=C(c1ccc2ccccc2c1)c1cccc(F)c1C(=O)O	-9.7%	i	-2.1%	27.0%	i	3.7%
CCOC(=O)c1ccc(NC(=O)C2(c3ccccc3)CCCC2)cc1	?	14.6µM*	4.3%	?	i	0.6%
COc1ccc(CN(Cc2ccccc2)C(=O)c2ccc(NC(C)=O)cc2)cc1COc1ccc(NC(C)=O)cc1	?	.	-21.6%	?	.	-26.5%
COc1ccccc1C(=O)OCCc1ccccc1	-7.1%	?	20.3%	0.8%	?	24.6%
CCOc1cc(S(=O)(=O)n2c(C)nc3ccccc32)ccc1F	?	i	-28.6%	?	i	?
CC1(C)CC(C(=O)N2CCOc3ccc(CN4CCN(Cc5ccccn5)CC4)cc3C2)CCO1 (centres undefined)	1.9%	.	.	10.5%	.	.
COCc1cccc(-c2csc(C(NC(C)=O)c3cccc(OC)c3)n2)c1 (centres undefined)	?	i	17.7%	-23.9%	i	10.6%
CCN(CC)Cc1nc2c(c(=O)[nH]1)C(CC)(CC)Cc1ccccc1-2	?	?	2.2%	?	i	8.3%
CCN(CC)C(=O)C1=C(C)N(Cc2ccc(C(C)(C)C)cc2)C(=O)C(CC(=O)NC2CCCC2)C1 (centres undefined)	-80.6%	i	-2.8%	?	i	3.9%
COc1cccc(/C=N/NC(=O)c2cc(-c3ccccn3)nc3ccccc23)c1O	8.2µM*	?	?	9.2µM*	?	?
CCOC(=O)N1CCC(NC(=O)c2cc3c(=O)n(C)c4ccccc4c3n2C)CC1	?	i	0.6%	20.6µM*	i	0.6%
O=C(COc1cccc(Br)c1)Nc1ccc(Cl)c(S(=O)(=O)N2CCOCC2)c1	16.4µM*	?	16.4µM*	20.6µM*	i	-10.1%
CNC(=O)c1cc(Nc2nnc(-c3ccc(O)cc3)c3ccccc23)ccc1OC	?	i	-25.1%	16.4µM*!	i	-19.3%
CCN(CC)c1ccc(/C=C(/C#N)c2nc3ccc(C)cc3[nH]2)c(OC(C)C)c1	20.6µM*	i	?	14.6µM*	?	-29.8%
SMILES	TDP1 cell noCPT	KB-V1 cytotox	HT1080NT lethal	DT40 TDP1 CPT	KB-3-1 cytotox	HT1080 IDH1KD tx
CN(C)c1ccc(NS(=O)(=O)c2cc3c4c(c2)CC(=O)N4CCC3)cc1	?	i	2.7%	?	i	-2.2%
CCc1cc(Cn2nc(-c3ccccc3)cc2C(=O)NCc2cccs2)on1	?	i	?	16.4µM*	?	-23.6%
Oc1ccc(/C=N/NC(=S)Nc2cccnc2)c(O)c1O	14.6µM*	i	4.0%	9.2µM*	i	3.5%
COCC(C)NC(=O)C1=CC(c2ccc3c(c2)OCO3)=NS(=O)(=O)N1C (centres undefined)	-5.6%	i	.	15.6%	i	.
COc1ccc(NC(=O)C2(C)Cc3c(-c4ccccc4)ccnc3O2)cc1OC (centres undefined)	?	?	-1.2%	?	i	-21.5%
CC(=O)Nc1cc(-c2cccnc2)cn2c(-c3cccc(C(F)(F)F)c3)cnc12	?	i	-20.4%	18.4µM*	i	-9.4%
COc1ccc(C(=O)NCCS(=O)(=O)NCc2ccccc2OC)cc1	-18.6%	i	8.7%	-14.1%	i	11.5%
COC(=O)c1sc(N2C(=O)c3oc4ccccc4c(=O)c3C2c2cccs2)nc1C (centres undefined)	16.4µM*	?	6.9%	18.4µM*	18.4µM*	8.9%
CCOc1ccccc1N1C(=O)CC(Sc2n[nH]c(-c3ccccc3)n2)C1=O (centres undefined)	0.651µM*	i	26.0%	0.651µM*	i	?
COc1cccc(CNC(=O)C2CCN(S(=O)(=O)c3cn(C)cn3)CC2)c1	-5.3%	.	.	1.4%	.	.
CC1=CC(=O)C(C(C)C)=C/C1=C(\c1cc(C(C)C)c(OP(=O)(O)O)cc1C)c1ccccc1C(=O)O	20.6µM*	?	?	?	16.4µM*	23.1µM*
C=CCn1c(SC(C)C#N)nc2ccccc2c1=O (centres undefined)	?	i	.	-0.2%	i	.
Cc1ccc(/C=N/NC(=O)c2ccccc2OCc2ccc(F)cc2)o1	2.91µM*	?	-6.1%	5.8µM*	i	-10.7%
Cc1ccc(NC(=O)C(NC2CCCc3ccccc32)c2ccccc2)cc1Cl (centres undefined)	18.4µM*	i	-5.4%	2.91µM*	?	-26.0%
C=CCn1c(CCNC(=O)c2cccs2)nnc1SCC(=O)c1ccc(Br)cc1	?	20.6µM*	-20.0%	?	i	?
Cc1cc(=O)[nH]c(SCC(=O)N2CCC(Cc3ccccc3)CC2)n1	6.1%	?	-4.8%	2.9%	i	-3.0%
O=C(CSc1nc2ccccc2c(=O)n1CC1CCCCC1)N1CCOCC1	?	i	-5.4%	?	i	-7.1%
